This is a sample that favours compounds with a hit; in the whole collection about 9.4% have one here.
HPGD block: qHTS Assay for Inhibitors of HPGD (15-Hydroxyprostaglandin Dehydrogenase). 15-hydroxyprostaglandin dehydrogenase [NAD(+)] (Homo sapiens), P15428. purified HPGD, NADH fluorescence kinetic, PGE2 substrate. Potency, µM, actives largely listed as inhibitors. actives 4.3% (n = 150,000); active = well fitted inhibition curve with a large enough effect, not every such curve was filed as active; inconclusive = small, poorly fitted or top-dose-only effect, or another doubt; inactive = no such curve, though single readings can be large or run the other way
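NADH formation kinetics: reaction with 30 uM PGE2 and 1 mM NAD+ (final), 20 nM enzyme, Tris-HCl pH 8 with Tween 20, after 15 min compound preincubation at room temperature. Fluorescence change, last versus first of five reads.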
IMPase inh: qHTS Assay for Identifying the Cell-Membrane Permeable IMPase Inhibitors; inhibition (IP1 accumulation), % at 46.1 µM; 120,000 tested, under 10 active; Inositol monophosphatase 1 (Rattus norvegicus), P97697; AID 901, 2007; CHO-M1 cells, IP1 accumulation, HTRF TR-FRET ratio; active = well fitted curve in the direction sought with a large enough effect in the signal ratio, not every such curve was filed as active; inconclusive = small, poorly fitted or top-dose-only effect, or a change in a side signal; inactive = no such curve, though single readings can be large or run the other way; the % refers to the signal ratio;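 note: cells stimulated with carbachol in lithium chloride buffer; higher means more IMPase inhibition seen as more IP1 and lower FRET ratio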
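Elevated IP1 in lysates lowers TR-FRET signal (665/620 ratio and 620 channel reported). Cells were CHO-M1, given carbachol (50 uM as added) plus 50mM LiCl, pH 7.4, 30 min, 37C; compounds titrated up to 46 uM; AC50 by Hill equation.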
HTT cytoprotect: qHTS Multiplex Assay to Identify Dual Action Probes in a Cell Model of Huntington: Cytoprotection (ATP). PC12 HTT-Q103 induced, cytoprotection, ATP luminescence, 40 h. Potency, µM (top dose mostly 56.4 µM), most hits filed as activators. actives 0.14% (n = 230,000); note: nearly all actives have a fitted effect of over 45% in size
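ATP quantification (ATPlite) reports survival of PC12 cells in which tebufenozide, 100 nM final, switches on Htt exon 1 with 103 glutamines linked to GFP; compounds are titrated.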
ALDH1A1 inh: qHTS Assay for Inhibitors of Aldehyde Dehydrogenase 1 (ALDH1A1); Aldehyde dehydrogenase 1A1 (Homo sapiens), P00352; Purified ALDH1A1, NADH fluorescence, propionaldehyde substrate; Potency, µM (doses to about 75.3 µM), usual class: inhibitors; actives 7.3% (n = 220,000); active = well fitted inhibition curve with a large enough effect, not every such curve was filed as active; inconclusive = small, poorly fitted or top-dose-only effect, or another doubt; inactive = no such curve, though single readings can be large or run the other way
Target sequence (P00352 whole entry, looked up): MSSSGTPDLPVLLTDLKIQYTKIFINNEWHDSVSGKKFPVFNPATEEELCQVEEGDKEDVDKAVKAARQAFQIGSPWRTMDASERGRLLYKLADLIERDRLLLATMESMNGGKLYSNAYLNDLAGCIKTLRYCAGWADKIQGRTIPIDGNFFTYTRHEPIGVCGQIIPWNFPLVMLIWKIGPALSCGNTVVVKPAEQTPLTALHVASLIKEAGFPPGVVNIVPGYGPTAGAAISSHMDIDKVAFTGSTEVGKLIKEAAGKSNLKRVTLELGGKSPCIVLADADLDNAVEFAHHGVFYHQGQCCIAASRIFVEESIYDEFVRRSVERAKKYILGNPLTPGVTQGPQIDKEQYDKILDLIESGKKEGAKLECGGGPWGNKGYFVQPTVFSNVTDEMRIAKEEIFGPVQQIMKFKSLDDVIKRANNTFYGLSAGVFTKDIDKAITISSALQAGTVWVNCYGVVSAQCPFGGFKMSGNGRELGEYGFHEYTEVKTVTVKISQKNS
HttQ103 aggreg: qHTS Multiplex Assay to Identify Dual Action Probes in a Cell Model of Huntington: Aggregate Formation (GFP); PC12 HttQ103-GFP aggregates, Acumen cytometry, 40 h; actives 1.1% (n = 220,000); Potency, µM (highest dose often 46.1 µM), most hits filed as inhibitors; AID 1688, 2009; note: nearly all actives have a fitted effect of over 60% in size
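Aggregates are detected as GFP objects 1–25 µm with signal 6 STDEV over background in lysates of induced PC12 cells. These carry Huntingtin exon 1 with 103 glutamines fused to GFP under an ecdysone promoter; compounds titrated.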
IMPase Li cell: qHTS Assay for Identifying the Cell-Membrane Permeable IMPase Inhibitors: Potentiation with Lithium; actives 0.35% (n = 210,000); CHO-M1 cells, IP1 TR-FRET (IP-One), carbachol + lithium; Potency, µM (doses to about 59.4 µM), actives largely listed as inhibitors;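 note: IP1 builds up when IMPase is blocked and the TR-FRET signal falls; nearly all actives have a fitted effect of over 50% in size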
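CHO-M1, 2000 cells/well, 16–30 h culture; cpd + low Li+, 30 min 37C; lysis with d2-IP1/Eu-anti-IP1 Ab, 10 min RT; TR-FRET 665/620 ratio and 620 channel; AC50 via Hill.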
A number is an active result; [ ] = another dose, or the depositor's remark. Unless noted, calls come from the whole dose curve; as a rule, active = well fitted curve in the direction sought with a large enough effect; inconclusive = small, poorly fitted or top-dose-only effect, or another doubt; inactive = no such curve, though single readings can be large; an effect the other way counts as inactive or inconclusive.

`COC(=O)NC(c1ccc2ccccc2c1)C(C(C)=O)C(=O)OC` (stereo not drawn) gave HTT cytoprotect inactive[10 µM] and ALDH1A1 inh inactive[13.5 µM].
`N=c1sccn1CC(=O)Nc1cccc(Oc2ccccc2)c1` gave HPGD block inactive, IMPase inh inactive, HTT cytoprotect inactive[10 µM], ALDH1A1 inh inconclusive, HttQ103 aggreg inactive and IMPase Li cell inactive.
For COC(=O)c1c(C)oc2c1cc(NS(=O)(=O)c1c(C)cc(C)cc1C)c1ccccc12 the results were IMPase inh inactive.
`Cc1ccc(C(=O)CSc2nnc(CNc3nc(-c4ccccc4)cs3)n2C)cc1` gave HPGD block inactive, IMPase inh inactive, HTT cytoprotect inactive, ALDH1A1 inh 14µM, HttQ103 aggreg inconclusive and IMPase Li cell inactive.
CC1CCN(c2c(NCC3CCC(C(=O)NCc4ccccc4Cl)CC3)c(=O)c2=O)CC1 (stereo not drawn) was read as HPGD block 16µM, ALDH1A1 inh inactive, HttQ103 aggreg inactive and IMPase Li cell inactive.
Screening CCCCC[C@H](O)/C=C/[C@H]1OC(O)C[C@H](O)[C@@H]1C/C=C\CCCC(=O)O (stereo partly drawn) returned HPGD block inactive, HTT cytoprotect inactive, ALDH1A1 inh inactive and IMPase Li cell inactive.
Screening COc1cccc(C(=O)Cn2c(Br)nc3c2c(=O)n(C)c(=O)n3C)c1 returned HPGD block inactive, IMPase inh inactive, HTT cytoprotect inactive, ALDH1A1 inh inactive, HttQ103 aggreg inactive and IMPase Li cell inactive.
`CCOc1cc(C2c3c(oc4ccccc4c3=O)C(=O)N2Cc2ccccc2Cl)ccc1O` (stereo not drawn) gave IMPase inh inactive.
Cc1ccc(/C([O-])=C(/C(=S)NCc2ccccc2)[n+]2ccccc2)cc1[N+](=O)[O-] was read as HTT cytoprotect inactive, ALDH1A1 inh inconclusive, HttQ103 aggreg inactive and IMPase Li cell inactive.
For Nc1ncnc(NCc2ccc(F)cc2)c1[N+](=O)[O-] the results were HTT cytoprotect inactive[10 µM], ALDH1A1 inh inactive, HttQ103 aggreg inconclusive and IMPase Li cell inactive.
`Cc1ccc(/C(O)=C2\C(=O)C(=O)N(Cc3cccnc3)C2c2ccccc2[N+](=O)[O-])cc1` (stereo not drawn) gave HPGD block inactive, HTT cytoprotect inactive[10 µM], ALDH1A1 inh 7.1µM, HttQ103 aggreg inactive and IMPase Li cell inactive.
Screening O=C(CCn1c(=S)[nH]c2ccccc2c1=O)NCC1CCCO1 (stereo not drawn) returned HPGD block 28.2µM, IMPase inh inactive, HTT cytoprotect inactive[10 µM], ALDH1A1 inh inconclusive, HttQ103 aggreg inactive and IMPase Li cell inactive.
For CCCN1CCC(=NNc2ccc(C(=O)O)cc2)CC1 the results were HTT cytoprotect inactive, ALDH1A1 inh 25µM, HttQ103 aggreg inactive and IMPase Li cell inactive.
`Cc1ccc(OCCCCNC(C)(C)C)c([N+](=O)[O-])c1` gave HPGD block inactive, IMPase inh inactive, HTT cytoprotect inactive[10 µM], ALDH1A1 inh 13µM, HttQ103 aggreg inactive and IMPase Li cell inactive.
COc1cccc(-n2nnc3c(=O)n(CC(=O)N4CCCc5ccccc54)cnc32)c1 was read as HPGD block 22µM, IMPase inh inactive, HTT cytoprotect inactive, ALDH1A1 inh inconclusive, HttQ103 aggreg inactive and IMPase Li cell inactive.
`CCOC(=O)c1c(-c2ccccc2)csc1/N=C/C1C(=O)CCCC1=O` gave HPGD block inactive, ALDH1A1 inh 3.55µM, HttQ103 aggreg inconclusive and IMPase Li cell inactive.
`Cc1ccc(/C=N\NC(=O)C2COc3cc4ccccc4cc3O2)o1` (stereo not drawn) gave HPGD block 14µM, IMPase inh inactive, HTT cytoprotect inactive, ALDH1A1 inh inconclusive, HttQ103 aggreg inactive and IMPase Li cell inactive.
